These results are taken from PubChem BioAssay (NCI).

This is part of a sample that, as a whole, favours compounds with a hit. Of some 83,000 tested, about 20% had one in any assay.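 Single-concentration screen, 48 h exposure, 96-well plates. Endpoint: percent growth. Below 10 = active.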 The source made the active and inactive calls.

This assay deals with BT-549 breast. The assay is described as follows: NCI-60 one-dose screen, 48 h (100 = growth as untreated, 0 = no growth, -100 = all killed). As to conditions: 10 µM. The procedure:
Growth inhibition of the BT-549 human tumor cell line is measured as a screen for anti-cancer activity. Cells are grown in 96 well plates and exposed to the test compound for 48 hours. Compounds are tested at a single concentration, which is 10^-5 M for most compounds. The reported endpoint is percent growth (GI% or GIPRCNT), where numbers from 0 - 100% represent growth inhibition, and numbers from -100% - 0 represent cell death. For example, a value of 40 represents 60% growth inhibition. A value of 0 means no net growth occurred over the course of the experiment. A value of -40 indicates 40% of cells at the beginning of the experiment died by the end of the experiment. A value of -100 means all cells are dead at the end of the experiment.
NCI-60 Human Tumor Cell Lines Screen was performed using the standard one-dose NCI protocol, which is described in more detail at https://dtp.cancer.gov/discovery_development/nci-60/default.htm.
Compounds with GIPRCNT values below 10 were considered active. Activity score was based on GIPRCNT using the following formula: […]
Score is 0 for GIPRCNT values of 100 or above, 50 for GIPRCNT values of 0, and 100 for GIPRCNT values of -100.
`O=C(O)c1ccc(S(=O)(=O)O)cc1`: the growth was 121% (inactive). In the case of `Nc1nc(OCc2ccccc2)c2[nH]cnc2n1` it was 94.4% (inactive); in that of `O=C(N/N=C/c1ccccc1O)Nc1nn[nH]n1`, 111% (inactive); in that of `COC(=O)C(C)Oc1ccc(OC#N)cc1` (stereo not given), 120% (inactive).

For the molecule `O=c1cc(-c2ccccc2)nc2cc(-c3ccco3)[nH]n12`, the growth was 98.3% (inactive).

With `Cc1ccc(CCCC(=O)O)c(C)c1`, the growth is 101% (inactive).

Consider `Cc1cc(C)c(CC(=O)O)c(C)c1`, for which the growth is 104% (inactive). In the case of `CCOc1ccc(Br)cc1/C=N\N=C\c1cc(Br)ccc1OCC` it was 108% (inactive). With `Cc1c(O)cccc1O` the figure was 77.1% (inactive). With `O=C(Nc1ccccc1)OCCc1ccccc1` the figure was 98.1% (inactive). As to `CCC/C=C(\C)C(C)(C#N)C(=O)OCC` (stereo not given), the growth was 116% (inactive). Take `CCCCCCCCCCC1CO1` (stereo not given): the growth is 109% (inactive). With `Cc1cc(=O)n(-c2ccc(F)cc2)[nH]1` the figure was 105% (inactive); with `CN(C)CCN(C)CC(C)(C)C(=O)/C=C/c1ccc(Cl)cc1`, -34.5% (active). With `C=CCOC(=O)C(=O)OCC=C` the figure was 101% (inactive); with `c1ccc2c(N3CCCCC3)ncnc2c1`, 90.8% (inactive).

For the molecule `O=C(NN=C1CCCCC1)C(=O)NN=C1CCCCC1`, the growth is 100% (inactive). With `CNC(=O)c1ccccc1CC1(O)c2ccccc2Oc2ccccc21` the figure was 65% (inactive); with `CCOC(=O)C(C#N)Cc1ccccc1` (stereo not given), 117% (inactive); with `CCCC[P+](c1ccccc1)(c1ccccc1)c1ccccc1`, 17.8% (inactive). In the case of `Cc1cc(N)ccc1-c1ccc(N)cc1C` it was 92.3% (inactive). With `COS(=O)(=O)c1ccc(Br)cc1` the figure was 113% (inactive).

Turning to `CCOC(=O)c1cc(/C=C/c2ccc(Cl)cc2Cl)on1`, the growth is 26.3% (inactive). `O=C1c2ccccc2C(=O)N1OCc1ccccc1`: the growth was 118% (inactive). With `CCOC(=O)c1[nH]c(C)c(C(C)=O)c1C` the figure was 107% (inactive); with `O=S(=O)(O)c1cc(O)c2c(N=Cc3ccccc3O)c(S(=O)(=O)O)ccc2c1`, 101% (inactive). In the case of `CCCCNC(=O)C(=O)NCCCC` it was 98.8% (inactive). For `c1ccc2c(c1)Sc1ccccc1S2`, the growth is 97.5% (inactive).

Consider `COc1ncnc2c1cnn2C`, for which the growth was 95.4% (inactive). As to `S=C1CCCCCN1`, the growth was 103% (inactive). On to `Cc1cc(NC(=O)CSCC(=O)O)no1`, for which the growth was 98.7% (inactive).

As to `COc1ccccc1NC(=O)c1cc2cc(Br)ccc2cc1O`, the growth is 18.8% (inactive).

Regarding `CCOc1ccccc1/C=N/Nc1nc2ccccc2o1`, the growth was 98.3% (inactive). `O=C(O)CCC(=O)OC(C1CO1)C(OC(=O)CCC(=O)O)C1CO1` (stereo not given): the growth is 108% (inactive). With `CC(CC(=O)c1ccccc1)c1ccccc1` (stereo not given) the figure was 107% (inactive).

For `COc1cc(CN)ccc1O`, the growth was 95% (inactive). With `COc1ccc(C2OC(N)=C(O)C2=O)cc1OC` (stereo not given) the figure was 102% (inactive). With `CC1(C)Nc2cccc3c(N=Nc4ccc(N=Nc5ccccc5)c5ccccc45)ccc(c23)N1` the figure was 124% (inactive); with `CC1=NN(c2ccccc2)C(=O)/C1=C\N1CC(=O)NC1=S`, 107% (inactive); with `COc1cc2cc(OC(C)=O)c3cc4c(cc3c2c(OC)c1OC)OCO4`, 104% (inactive).
